Mtb BioA inh – M. tuberculosis BioA enzyme inhibitors, primary screen, biochemical, plate reader, single point, HTS; 7,8-diaminopelargonic acid synthase BioA (Mycobacterium tuberculosis); purified M. tuberculosis BioA enzyme; inhibition, % at 9.99 µM; 360,000 compounds, 0.096% hits; AID 602481, 2012; in the data active means inhibition above about 40%
TcdB GH inh – TcdB glycohydrolase inhibitors, primary screen, biochemical, single point, plate reader; TcdB glycohydrolase enzymatic assay; inhibition, % at 9.99 µM; 350,000 compounds, 0.24% hits; in the data active means inhibition above about 10%
FadD28 binding – inhibitors of FadD28 bisubstrate probe binding, primary screen, biochemical, fluorescence polarization, single point | Mycobacterium tuberculosis FadD28 fatty-acid-AMP ligase | inhibition, % at 12.5 µM | 360,000 compounds, 0.22% hits | AID 588549, 2011; in the data active means inhibition above about 8.5%, passing the limit was not always enough
Vc quorum ag – inducers of Vibrio cholerae quorum light production without autoinducers, primary screen, BH1578 luxS cqsA deficient, single point. activation, % at 18.7 µM. V. cholerae BH1578 lux reporter, luminescence, 6 h. AID 588436, 2011. 350,000 compounds, 0.16% hits; in the data active means activation mostly above about 9.7%, no sharp cut-off
Y pestis TopoI – Yersinia pestis topoisomerase I inhibitors, primary screen, biochemical, cleavage product accumulation, plate reader, single point; Y. pestis Topo-I cleavage product accumulation; activity, % at 10 µM; 360,000 compounds, 0.064% hits; AID 504884, 2011; in the data active means activity above about 50%, passing the limit was not always enough
Large screens that a line does not name were inactive; ! = not confirmed by another sample. Compounds with a hit are over-represented: about 0.61% of the library has one in this group of screens.

CCCCOC(=O)Nc1nnc(/C=C/c2ccc(OC)cc2)s1	Y pestis TopoI 53.3 (no result: Mtb BioA inh)
Nc1ccc(OC(=O)Nc2ccc(O)cc2)cc1	TcdB GH inh 11.6
O=C(O)c1ccc(-c2ccc(/C=C3\NC(=O)N(Cc4ccc(Cl)cc4)C3=O)o2)cc1Cl	FadD28 binding 16
CS(=O)(=O)c1nsc2nc(=O)c(/C=C3\C=Nc4ccccc43)c(N)n12	none
C[C@H](CO)N1C[C@H](C)[C@H](CN(C)S(=O)(=O)c2ccc(Cl)cc2)Oc2c(NC(=O)Nc3ccc(C(F)(F)F)cc3)cccc2C1=O	none (no result: FadD28 binding, Vc quorum ag, Y pestis TopoI)
O=C(Nc1ccccc1F)N[C@H]1CC[C@@H](CC(=O)N2CCCCC2)O[C@@H]1CO	none (no result: FadD28 binding, Vc quorum ag, Y pestis TopoI)
O=C(O)c1cccc(N/N=C/c2ccc(OC(F)(F)F)cc2)c1	FadD28 binding inconclusive
CC(C)NC(=O)Nc1ccc2c(c1)CC(=O)N([C@H](C)CO)C[C@H](C)[C@@H](CN(C)S(C)(=O)=O)O2	none (no result: FadD28 binding, Vc quorum ag, Y pestis TopoI)
O=C(CCCN1C(=O)/C(=C/c2ccccc2)SC1=S)Nc1ccc(C(=O)O)c(O)c1	none
O=C(O)c1ccc(-c2nc(-c3ccccc3)c(-c3cccs3)[nH]2)cc1	none (no result: Mtb BioA inh)
O=S(c1ccccc1O)S(=O)c1ccccc1O (stereo not given)	FadD28 binding 28 (no result: Mtb BioA inh, Vc quorum ag)
COc1ccc(-c2nnn(CC(=O)c3c[nH]c4ccccc34)n2)cc1OC	FadD28 binding 14.6 (no result: TcdB GH inh)
CCN(CC)c1nc(N)c2c(N)n(-c3ccccc3C)c(=S)c(C#N)c2c1C#N	FadD28 binding 8.3 (no result: TcdB GH inh)
Nc1ccc(C(=O)O)c(O)c1	FadD28 binding 15.6!
CC(C)C#Cc1ccc([C@@H]2[C@H](C#N)N(C(=O)C3CC3)[C@H]2CO)cc1	none (no result: FadD28 binding, Vc quorum ag, Y pestis TopoI)
O=C(N/N=C/c1ccccn1)c1ccc([N+](=O)[O-])cc1Cl	TcdB GH inh 10.9
COc1ccc(/C=C2\SC(=O)N(CC(=O)Nc3cccc(C)c3)C2=O)cc1O	FadD28 binding 26.2
C[C@H]1CN([C@@H](C)CO)C(=O)c2c(c3ccccc3n2C)-c2ccccc2CO[C@H]1CN(C)S(C)(=O)=O	none (no result: FadD28 binding, Vc quorum ag, Y pestis TopoI)
CC(Oc1cccc(Cl)c1)C(=O)Nc1cc(S(=O)(=O)N2CCOCC2)ccc1N1CCCCC1 (stereo not given)	Y pestis TopoI 71 (no result: Mtb BioA inh)
Cn1cc(/C=N/Nc2ccccc2)c2ccccc21	none (no result: Mtb BioA inh)
COC[C@@]12C[C@H]3C(=O)N(Cc4ccccc4)C(=O)[C@H]3[C@@H](CO1)/C2=C\c1ccccc1	none (no result: Mtb BioA inh, FadD28 binding, Vc quorum ag, Y pestis TopoI)
COCCOC(=O)N1C(=O)[C@@]2(c3ccccc31)[C@H](C(=O)N1CCN(c3ncccn3)CC1)[C@H]1C(=O)O[C@H](c3ccccc3)[C@H](c3ccccc3)N1[C@@H]2c1ccccc1OCCO	none (no result: FadD28 binding, Vc quorum ag, Y pestis TopoI)
CCN1CCN(c2ccc(S(=O)(=O)N3CCOCC3)cc2NC(=O)C(C)Oc2cccc(Cl)c2)CC1 (stereo not given)	none
CN(C)C(=O)c1cccc(-c2ccc([C@H]3[C@H](CO)N4CCCCN(CC5CCOCC5)C[C@@H]34)cc2)c1	none (no result: FadD28 binding, Vc quorum ag, Y pestis TopoI)
O=C1Nc2ccc(Br)cc2C1Cc1ccccc1F (stereo not given)	TcdB GH inh 28.2
Cc1ccc(SCc2c(C(=O)N/N=C/c3ccc4c(c3)OCO4)nnn2-c2nonc2N)cc1	none
O=C1Cc2cc(S(=O)(=O)NCc3ccccc3Cl)cc3c2N1CCC3	TcdB GH inh 11.3
COc1cccc(C(=O)C2CCCN(Cc3ccc(F)cc3)C2)c1 (stereo not given)	TcdB GH inh 12.7
O=C(Nc1ccncc1)c1ccc(-c2ccccc2)cc1	TcdB GH inh 10.7 (no result: Mtb BioA inh)
CCCC#Cc1cnc2c(c1)C(=O)N([C@@H](C)CO)C[C@H](C)[C@@H](CN(C)S(=O)(=O)c1cn(C)cn1)O2	none (no result: FadD28 binding, Vc quorum ag, Y pestis TopoI)
Fc1cccc(NC(=S)NNc2ccccc2)c1	none
CCCC(=O)N1CCN(Cc2ccc3c(c2)OCO3)CC1	none (no result: TcdB GH inh)
CC(=O)N/C(=C\c1ccccc1)C(=O)Nc1ccc(O)cc1	TcdB GH inh 13.4 (no result: Mtb BioA inh)
CCOC(=O)CN1C(=O)S/C(=C\c2ccc(-c3ccc(C(=O)O)c(Cl)c3)o2)C1=O	none
Cc1ccc(NC(=O)CN2C(=O)S/C(=C\c3cccn3-c3cccc(C(=O)O)c3)C2=O)cc1C	none (no result: Mtb BioA inh)
C[C@H](CO)N1C[C@H](C)[C@H](CN(C)Cc2ccc(-c3ccccc3)cc2)Oc2c(NS(C)(=O)=O)cccc2C1=O	none (no result: FadD28 binding, Vc quorum ag, Y pestis TopoI)
O=C(N1CCOCC1)C12CCC3CC(CC(C3)C1)C2	none (no result: TcdB GH inh)
O=C(O)CN1C(=O)/C(=C\c2cc(Br)ccc2OCc2ccccc2Cl)SC1=S	none
C[C@H]1CN([C@@H](C)CO)C(=O)c2ccccc2-c2ccccc2CO[C@H]1CN(C)C(=O)Nc1cccc(Cl)c1Cl	none (no result: Mtb BioA inh, FadD28 binding, Vc quorum ag, Y pestis TopoI)
O=S(=O)(c1ccc(F)cc1)N1CC[C@@H]2[C@@H](CO)Nc3ccc(-c4ccc(F)cc4)cc3[C@@H]21	none (no result: TcdB GH inh, FadD28 binding, Vc quorum ag, Y pestis TopoI)
CCCCn1c(N)c(N(CC)C(=O)c2ccncc2)c(=O)[nH]c1=O	none
CNC(=S)N/N=C/c1c(C(=O)OC)cnn1-c1ccc(F)cc1F	TcdB GH inh 12
CC1CN=C(Nc2cccc(S(=O)(=O)N(C)C)c2)S1 (stereo not given)	TcdB GH inh 13.5 (no result: Mtb BioA inh)
O=C(NC1CCCCC1)N[C@@H]1CC[C@@H](CCNS(=O)(=O)c2ccccc2)O[C@@H]1CO	none (no result: FadD28 binding, Vc quorum ag, Y pestis TopoI)
CO[C@@H](CCO)[C@@H](O)c1ccc(O)c(F)c1	none (no result: FadD28 binding, Vc quorum ag, Y pestis TopoI)
CCCn1nc([N+](=O)[O-])c(C(C#N)c2nc3ccccc3o2)c(Cl)c1=O (stereo not given)	FadD28 binding 15.1 (no result: Mtb BioA inh, TcdB GH inh)
CC(C)n1cc(/C=N/Nc2ccc(C(=O)O)cc2)c2ccccc21	FadD28 binding 22
Cc1cccc(N/C=C/C(=C(C#N)C#N)N(C)C)c1	FadD28 binding 11.0 (no result: Mtb BioA inh, TcdB GH inh)
C[C@@H]1CCCCO[C@H](CN(C)C(=O)CCCN(C)C)[C@@H](C)CN([C@H](C)CO)C(=O)c2cc(NC(=O)Nc3ccc(F)cc3)ccc2O1	none (no result: FadD28 binding, Vc quorum ag, Y pestis TopoI)
C[C@@H]1CN([C@H](C)CO)C(=O)Cc2cc(NS(=O)(=O)c3cn(C)cn3)ccc2O[C@H]1CN(C)CC1CCCCC1	none (no result: FadD28 binding, Vc quorum ag, Y pestis TopoI)
CC(C)Cc1[nH]c(=O)c(C#N)c2c1CCC2	TcdB GH inh 49.7
C[C@H]1CN([C@@H](C)CO)C(=O)c2c(c3ccccc3n2C)-c2ccccc2CO[C@H]1CN(C)C	TcdB GH inh 11 (no result: FadD28 binding, Vc quorum ag, Y pestis TopoI)
CCCNC(=O)Nc1ccc2c(c1)C(=O)N(C)C[C@@H](OC)[C@H](C)CN(C(C)=O)[C@@H](C)CO2	none (no result: FadD28 binding, Vc quorum ag, Y pestis TopoI)

Screening results from PubChem.
